The values that follow come from ChEMBL document CHEMBL3988442, “University of Dundee, Small-Polar-MMV Screening Library” (2021).

Out of some 48,000 compounds screened, about 13,000 (27%) showed an effect of 50% or more. Some of the results follow.

For the test, the system named is Wolbachia pipientis. The test is described as follows: Anti-Wolbachia Cell-Based Screen. It counts as functional. Also noted: scale not given: in the data most compounds retested in dose-response had high values. Conditions: 5 µM.
Regarding `Cn1ccnc1CN1CCC2(CC1)CCN(c1cncnc1)C2=O.O=C(O)C(F)(F)F`, the “Percent Effect” value was -20.08%. For `Cc1ccc2[nH]nc(C(=O)NCC3CCN(Cc4c[nH]cn4)C3)c2c1` (configuration not stated), the “Percent Effect” value was -10.2%. `COCc1cc(CN(C)C(=O)CCC(=O)Nc2cc(C)ccc2F)n[nH]1`: the “Percent Effect” value amounted to -13.49%. In the case of `CCCN(CC)C(=O)c1nc2c(n1C)CCN(Cc1ccccc1)C2` it was -8.908%. For the compound `COc1ncccc1C(=O)N1CC(c2nc(-c3ccco3)no2)C1`, the “Percent Effect” value worked out at 8.085%. In the case of `CN(c1ccc(CNc2ccc(Cl)cn2)cc1)S(C)(=O)=O`, the “Percent Effect” value is given as 3.879%. Regarding `O=C(O)C(F)(F)F.O=C1[C@H]2CN(c3ncccn3)C[C@H]2CN1Cc1ccncc1`, the “Percent Effect” value is 3.817%. For `Cc1cccc(CN2CC[C@@H]3O[C@@H](C(=O)N4CCN(C)CC4)C[C@@H]32)c1`, the “Percent Effect” value is recorded as 93.61%. As to `Cc1nnc2n1CCN(C(=O)c1ccn(-c3cccc(F)c3)n1)C2`, the “Percent Effect” value is listed as 108.9%. On to `CSC(C)CCN1CCCn2nc(CNC(=O)C3CCC3)cc2C1` (configuration not stated), for which the “Percent Effect” value is -26.67%. On to `O=C1N[C@@H]2CCN(C(=O)N3CCOCC3)[C@@H]2C(=O)N1Cc1ccccc1`, for which the “Percent Effect” value stood at 7.346%. Consider `CCN1CCN(C(=O)Cn2nc(C(F)(F)F)c(Br)c2C2CC2)CC1`, for which the “Percent Effect” value is recorded as 81.51%. In the case of `CN(C)c1nc2c(c(N3CCCC3)n1)CCN(C(=O)c1ccc[nH]1)CC2`, the “Percent Effect” value is 91.66%. With `CC(C)Oc1cc(N2C[C@@H](C)O[C@@H](C)C2)nc(N)n1`, the “Percent Effect” value was -18.9%.

Regarding `CN(C)c1nc(N)nc(CN2CCC(c3nc4ccccc4o3)CC2)n1`, the “Percent Effect” value amounted to -47.21%. Regarding `O=C(c1cn2cc(Cl)cnc2n1)N1CCOCC(O)(CN2CCCC2)C1` (configuration not stated), the “Percent Effect” value is -2.711%.

Turning to `O=C(NC1CCCCC1)N1C[C@@H]2OCCN(C(=O)c3ccco3)[C@@H]2C1`, the “Percent Effect” value is recorded as 2.504%. In the case of `CCn1ccnc1CN1C[C@@H](CN2CCCC2)[C@@H](CO)C1` it was -1.438%. For the compound `CCC(CN1CCCCC1)NC(=O)C1(c2ccc(F)cc2)CC1.O=C(O)CC(O)(CC(=O)O)C(=O)O` (configuration not stated), the “Percent Effect” value was found to be 147.4%. Regarding `CC(NC(=O)N(C)Cc1ccsc1)c1ccc2c(c1)CCC(=O)N2` (configuration not stated), the “Percent Effect” value is on record as -10.24%.

As for `Cc1cncnc1C1CCN(CC2CC2)CC1`, the “Percent Effect” value is 99.03%. On to `COc1cc(Cl)cc(C(=O)N2CCC3(CCCNC3)C2)c1` (configuration not stated), for which the “Percent Effect” value is -2.555%. Then `CC(=O)Nc1cccc([C@H]2C[C@@H](NC(C)=O)CCO2)c1`, with 88.4%; and `Cc1ncc(S(C)(=O)=O)c(N2CCCN(Cc3ccccn3)CC2)n1`, with 10.32%.

On to `CCc1nc(NCC2CCCN(C(=O)C3CC3)C2)c2cnn(C)c2n1` (configuration not stated), for which the “Percent Effect” value is on record as 149.3%. Take `CCc1cc(C(=O)NCC2CCN(Cc3cccc(C#N)c3)C2)on1` (configuration not stated): the “Percent Effect” value is listed as 4.535%. Regarding `COc1ccc(NC(C)C(=O)N2CCCC2)cn1` (configuration not stated), the “Percent Effect” value is given as 2.582%. In the case of `CCCSCC(=O)Nc1ncn(CC(=O)NCc2ccccc2)n1`, the “Percent Effect” value stood at 0.11%. In the case of `CCc1nnc(C2Cc3ccccc3CN2Cc2nc(C)no2)o1` (configuration not stated), the “Percent Effect” value is 88.09%. For the compound `Cc1csc(C(C#N)C(=O)Nc2ccccc2)n1` (configuration not stated), the “Percent Effect” value is -10.65%. Regarding `COc1cccc(C(C)N2CCN(S(=O)(=O)c3ccccc3)CC2)c1` (configuration not stated), the “Percent Effect” value is given as -3.731%.

As to `c1csc(CCNc2nc(-c3ccncc3)nc3c2CCNCC3)c1`, the “Percent Effect” value was -1.817%. On to `CCOc1ccc(Cl)cc1CCNC(=O)N1CCCC(CO)C1` (configuration not stated), for which the “Percent Effect” value is given as 2.242%. In the case of `CN(CCn1cnnc1)C(=O)c1ccnc(OC2CCC2)c1` it was -7.369%.

For `O=C(Nc1ccc(F)cc1)NC1(CCO)CCOCC1`, the “Percent Effect” value was -10.62%. As for `O=C(NCC1CCOC1)Nc1ccc(OCC(F)(F)F)nc1` (configuration not stated), the “Percent Effect” value is -13.99%. As for `COCCN(C)C[C@@H]1CCC[C@@H]2CN(c3cc(OC)ncn3)C[C@@H]21.O=C(O)C(F)(F)F`, the “Percent Effect” value is -6.847%. Regarding `CC(C)(C)C(=O)NC[C@H]1Cn2c(-c3ccccc3)cnc2CO1`, the “Percent Effect” value is -8.442%. Turning to `CC(C)CCN(C(=O)c1ccc(-n2ncc(C#N)c2N)cc1)C1CC1`, the “Percent Effect” value was 92.49%. With `Cc1ccc(NC(C)C(=O)NCc2cccs2)cc1Cl` (configuration not stated), the “Percent Effect” value is -17.21%. As for `Cn1nnc2c1CCN(Cc1ccco1)C2COCc1ccccc1.O=C(O)C(F)(F)F` (configuration not stated), the “Percent Effect” value was 30.71%. For `CCN(CC)C(CNC(=O)CCc1nc(C(C)C)no1)c1ccco1` (configuration not stated), the “Percent Effect” value was -1.128%. Turning to `CC1CCCN(C(=O)NCC(F)F)C1` (configuration not stated), the “Percent Effect” value was -0.801%.

Consider `CCOc1ccc(N(C)S(=O)(=O)c2c[nH]c(C(C)C)n2)cc1`, for which the “Percent Effect” value turned out to be -17.69%. In the case of `CS(=O)(=O)NC1(CCc2ccc(NC(=O)C3CC3)nc2)CCCCC1` it was 95.32%; in that of `COc1cccc(CN(C)CCCn2cnc3c(N)ncnc32)c1`, 85.72%. `O=C(N[C@@H]1CCNC[C@H]1O)c1ccc(F)c(Cl)c1`: the “Percent Effect” value is -18.82%. In the case of `COCCN1C[C@@H](C)[C@@]2(COCCN(C(=O)c3cnc(C)cn3)C2)C1.O=C(O)C(F)(F)F` it was -26.1%; in that of `Cc1nn(C)cc1NC(=O)CC1CCN(CCc2ccccc2)CC1`, 168.6%. For the compound `CCc1nc(CN2CCCN(CC(=O)Nc3cccnc3)CC2)no1`, the “Percent Effect” value is 22.91%.

On to `O=C(NC1CCCCC1)c1c(F)cccc1F`, for which the “Percent Effect” value is recorded as -11.27%. With `Cc1cnc(CNc2ccccc2CN(C)C(=O)c2cccs2)o1`, the “Percent Effect” value is recorded as 6.302%. With `CCNc1ccnc(N2CCCC(CCOC)(C(=O)O)C2)n1` (configuration not stated), the “Percent Effect” value is -0.7265%. With `Cc1ccc(-c2ncc(C(=O)N3CCN4CCCCC4C3)c(O)n2)cc1` (configuration not stated), the “Percent Effect” value came to 8.265%. In the case of `Cc1ccccc1S(=O)(=O)NC(=O)C1(c2cccc(Cl)c2)CC1`, the “Percent Effect” value is recorded as 3.29%.

Take `CC(C)CC(=O)N1CC(=O)N(CCc2ccccc2)CC(O)C1` (configuration not stated): the “Percent Effect” value worked out at 118.7%. For the compound `COc1ncccc1NC(=O)N1CCC(C(=O)NC(C)C)CC1`, the “Percent Effect” value worked out at 0.676%.

In the case of `O=C(c1ccccc1-c1nc[nH]n1)N1CCOC(C(F)(F)F)C1` (configuration not stated), the “Percent Effect” value is given as -3.819%. Then `CCOCC(=O)N1CCOCC2(CCN(c3ncccn3)C2)C1.O=C(O)C(F)(F)F` (configuration not stated), with 115.1%; and `COCCOCC(=O)Nc1ccccc1F`, with 116.5%; and `Cc1nc([C@@H]2C[C@H]3CN(Cc4scnc4C)C[C@H]3O2)no1`, with -8.778%. As to `O=C(O)C(F)(F)F.O=C(O)C(F)(F)F.O=C(c1ccc(F)cc1)N1CCN2C[C@H](Oc3cccnc3)C[C@H]2C1`, the “Percent Effect” value is -2.866%. For the compound `CN1Cc2ccccc2CC2(CCN(CCO)CC2)C1=O.O=C(O)C(F)(F)F`, the “Percent Effect” value stood at 115.9%. In the case of `CC1CC2(CCN(C(=O)c3csnn3)CC2)c2ccccc21` (configuration not stated) it was 10.92%; in that of `Cc1nnc2n1CCN(C(=O)C(OC1CCCC1)c1ccccc1)C2` (configuration not stated), 0.08716%; in that of `Cc1cc(C(=O)NCC(C)N2CCc3ccccc32)on1` (configuration not stated), 128.5%. As to `Cc1noc([C@H]2C[C@H]3OCC[C@H]3N(Cc3cccs3)C2)n1.O=C(O)C(F)(F)F`, the “Percent Effect” value is listed as -3.779%.
